Bioassay records from PubChem BioAssay.
Hits are enriched below; roughly 4.5% of the tested compounds scored in any of these assays.
FBA Mtb inh: Mtb FBA enzyme inhibitors, primary screen, biochemical, fluorescence, strain H37Rv. Fructose-bisphosphate aldolase (Mycobacterium tuberculosis (strain ATCC 25618 / H37Rv)), …. purified M. tuberculosis FBA, fluorescence read-out. inhibition, % at 1 µM. 360,000 tested, 2.3% active; in the data active means inhibition above about 27%
Target sequence (P9WQA3 whole entry, looked up): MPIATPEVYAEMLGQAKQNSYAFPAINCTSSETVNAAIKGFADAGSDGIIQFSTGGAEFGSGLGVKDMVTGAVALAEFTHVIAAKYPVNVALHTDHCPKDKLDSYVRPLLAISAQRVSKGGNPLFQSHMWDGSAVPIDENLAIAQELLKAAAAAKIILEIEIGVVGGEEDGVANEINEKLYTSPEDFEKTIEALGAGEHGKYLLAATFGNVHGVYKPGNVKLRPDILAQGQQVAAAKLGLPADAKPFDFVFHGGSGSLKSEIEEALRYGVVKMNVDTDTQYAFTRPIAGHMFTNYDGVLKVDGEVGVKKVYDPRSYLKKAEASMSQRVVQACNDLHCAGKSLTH
GDH-TPI inh: GDH-TPI coupling enzyme inhibitors, primary screen, artefact control for M. tuberculosis FBA inhibitor project, biochemical, absorbance, full deck. GDH-TPI coupled enzyme counterscreen, NADH absorbance. inhibition, % at 4.8 µM. 360,000 tested, 1.2% active; in the data active means inhibition above about 30%
PrP UTR inh: inhibition of PrP 5' UTR reporter expression; cell-based PrP 5' UTR mRNA reporter, plate reader; inhibition, % (concentration not given with the values); 340,000 tested, 0.35% active; AID 488862, 2010; in the data active means inhibition above about 52%
PfHsp40 rescue: rescue of yeast from PfHsp40 toxicity, primary screen, S. cerevisiae, ATP luminescence; AID 504582, 2011; 340,000 tested, 0.68% active; growth rescue, % at 12.5 µM; S. cerevisiae expressing PfHsp40, growth rescue; in the data active means growth rescue above about 28%, passing the limit was not always enough;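 further: yeast W303a lacking pdr1 and pdr3 grown in galactose medium; growth measured after three days at 30 °C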
BJeLR lethal: MLPCN primary cell-based screen for lethality selective to Ras in HRASV12 cells; 300,000 tested, 0.17% active; inhibition, % (no concentration beside the values); BJeLR (HRASV12) viability, CellTiter-Glo ATP luminescence, 48 h; AID 1554, 2009; in the data active means inhibition above about 50%
PrPC TRFRET: inhibitors of human cell surface prion protein PrPC, primary screen, cell-based, TR-FRET | 370,000 tested, 0.43% active | Major prion protein (Homo sapiens), P04156 | inhibition, % at 13.8 µM | AID 720596, 2013 | TR-FRET read-out; in the data active means inhibition above about 24%
Large screens that a line does not name were inactive.

COC(=O)[C@]1(CNC(=O)Nc2ccc(C)c(Cl)c2)CC(=O)N(C)[C@@H]1c1ccccc1	none (no result: FBA Mtb inh, GDH-TPI inh, PrP UTR inh, PfHsp40 rescue, BJeLR lethal)
O=C(N/N=C\c1ccc(Cl)s1)c1ccc(Cn2cccn2)o1	GDH-TPI inh 37
CCOC(=O)/C(C#N)=C1/C=CN(c2ccccc2)C=N1	GDH-TPI inh 38.3
Cc1ccccc1C(=O)N(C)c1ccccc1C(=O)NCc1ccccc1	none
Cc1nc2ccc(C(=O)N3CCN(C(=O)C(Cl)Cl)CC3)cc2n1C1CCCC1	none (no result: FBA Mtb inh, GDH-TPI inh, PrP UTR inh, PfHsp40 rescue, BJeLR lethal)
Cc1cc(C)n2nc(C(=O)NCc3ccccc3)cc2n1	none (no result: PrP UTR inh)
Cc1c(Cc2ccccc2)c(=O)n2c([nH]c3ccccc32)c1C#N	FBA Mtb inh 133
O=C(CCCN1C(=O)/C(=C/c2cccc(Br)c2)SC1=S)NCCCN1CCOCC1	BJeLR lethal 77
CCc1ccc(N2CC(C(=O)N3CCN(c4ccccn4)CC3)CC2=O)cc1 (stereo unspecified)	none
COc1cc2cc(C)c(SCC(=O)N3CCOCC3)nc2cc1OC	none
C=CCOC(=O)N1CCN(C(=O)c2ccc3nc(C)n(C4CCCC4)c3c2)CC1	none (no result: FBA Mtb inh, GDH-TPI inh, PrP UTR inh, PfHsp40 rescue, BJeLR lethal)
COc1ccc(C(=O)N[C@H](C(=O)Nc2nc3c(s2)CCCC3)C(C)C)cc1	FBA Mtb inh active
O=C(O)c1cccc(NN=C2c3ccccc3-c3ccccc32)c1	PfHsp40 rescue 269
Cn1cc(CNC(=O)c2cc(-c3ccccc3)nc3ccc(Br)cc23)cn1	none
C=CCOc1ccc2oc(=O)cc(C)c2c1	none
CCOC(=O)/C(=N\Nc1ccc(Br)cc1)N1CC(C)OC(C)C1 (stereo unspecified)	GDH-TPI inh 37 (no result: PrPC TRFRET)
Cc1c(Cl)c(=O)oc2cc(OCC(=O)N3CCCC(C)C3)ccc12 (stereo unspecified)	FBA Mtb inh active (no result: BJeLR lethal)
COc1cccc(/C=C2\SC(N3CCCC(C)C3)=NC2=O)c1OC (stereo unspecified)	GDH-TPI inh 33
COc1cc(-c2nc3ccccn3c2NCC2CCCO2)ccc1O (stereo unspecified)	none
Cc1c(CC(=O)O)c(=O)oc2cc(OCc3ccc(F)cc3Cl)ccc12	FBA Mtb inh 166.7
COc1ccc(-c2nc3ccc(C)cn3c2Cc2ccc(C)cc2)cc1OC	none (no result: GDH-TPI inh, PrP UTR inh, PfHsp40 rescue, BJeLR lethal)
COc1ccc(-c2nnc(-c3cc4ccccc4oc3=O)o2)cc1	none
CSc1ccc(Cl)c(C(=O)Nc2ccc(Cl)cn2)c1	none
O=S(=O)(Nc1nc2ccccc2nc1NCc1ccco1)c1cccs1	GDH-TPI inh 32.0
CN(c1ccccc1)c1ccc(/C=N/N2CCOCC2)cc1	GDH-TPI inh 31
Oc1ccccc1N=Nc1ccccc1O	PfHsp40 rescue 32
CCc1cc(=O)oc2cc(C)cc(OCc3nn[nH]n3)c12	FBA Mtb inh 119.4
CCOC(=O)c1cc(-c2ccc(/C=N\n3cnnc3)o2)ccc1Cl	GDH-TPI inh 46.5
CCOP(=O)(OCC)c1nc(/C=C/c2ccccc2)oc1NCc1ccccc1	FBA Mtb inh active, GDH-TPI inh 37
O=C(NC1CCCCN(Cc2cccc(C(F)(F)F)c2)C1=O)c1ccc(F)c(F)c1 (stereo unspecified)	none (no result: FBA Mtb inh, GDH-TPI inh, PrP UTR inh, PfHsp40 rescue, BJeLR lethal)
COC(=O)C[C@H]1CC[C@@H]2[C@@H](COc3ccc(NS(=O)(=O)c4ccccc4Cl)cc3C(=O)N2C)O1	none (no result: FBA Mtb inh, GDH-TPI inh, PrP UTR inh, PfHsp40 rescue, BJeLR lethal)
N=c1c(C(=O)NCC2CCCO2)cc2c(=O)n3ccccc3nc2n1Cc1ccc(F)cc1 (stereo unspecified)	FBA Mtb inh active
CC(=O)C1=CN(CC2CCCCC2)CCC1=O	none (no result: BJeLR lethal)
Cc1cccc2sc(NNC(=O)c3ccc(S(=O)(=O)N4CCCC(C)C4)cc3)nc12 (stereo unspecified)	PfHsp40 rescue 355.8
Cc1ccc2[nH]c(O)c(N=NC(N)=S)c2c1	GDH-TPI inh 38
O=C(Oc1ccc(N(C(=O)c2ccncc2)S(=O)(=O)c2ccc(Cl)cc2)cc1)c1ccncc1	PfHsp40 rescue 422
O=C(Nc1ccc(Nc2ccccc2)cc1)C(Cl)(Cl)Cl	PfHsp40 rescue 33
CC(=O)c1cc(-c2cccc(Cl)c2O)c(=O)n2c1CCC2	none (no result: FBA Mtb inh, GDH-TPI inh, PrP UTR inh, PfHsp40 rescue, BJeLR lethal)
Cc1ccc(NC(=O)C2C(c3ccccc3)C=CC(c3ccccc3)C2C(=O)O)cc1 (stereo unspecified)	PfHsp40 rescue 172
COc1ccc(NC(=O)COC(=O)C2CC2)c(OC)c1	none (no result: PrP UTR inh, BJeLR lethal)
S=C(NCc1ccco1)Nc1ccc(Br)cn1	none
CN(Cc1cn(C)c2ccccc12)C(=S)Nc1cc(F)cc(F)c1	PfHsp40 rescue 57
COc1cc2c(cc1NC(=O)CSc1nnc(COc3ccccc3)n1Cc1ccco1)oc1ccccc12	none (no result: FBA Mtb inh, GDH-TPI inh, PrP UTR inh, PfHsp40 rescue, BJeLR lethal)
C[C@@H]1CCN(C2CC2)S(=O)(=O)c2ccc(N3CCC[C@@H]3C)cc2O1	none (no result: FBA Mtb inh, GDH-TPI inh, PrP UTR inh, PfHsp40 rescue, BJeLR lethal)
Clc1ccc(-n2c(SCc3cccc4ccccc34)nnc2-c2cccnc2)cc1	none (no result: FBA Mtb inh, GDH-TPI inh, PrP UTR inh, PfHsp40 rescue, BJeLR lethal)
Cc1cccc(N2CCN(C(=O)C3COc4ccccc4O3)CC2)c1C (stereo unspecified)	PfHsp40 rescue 206.3
CCC(NC(=O)c1ccc2c(c1)c(C)c(C)n2Cc1ccc(-c2ccccc2C#N)cc1)c1ccccc1 (stereo unspecified)	none (no result: FBA Mtb inh, GDH-TPI inh, PrP UTR inh, PfHsp40 rescue, BJeLR lethal)
CCOC(=O)c1cc2c(nc1N)CC(C)(C)OC2	FBA Mtb inh 164
COc1ccc(C(=O)/C=C/C(=O)N(CC(=O)NC2CCCCC2)Cc2ccccc2)c(O)c1	none
CCCCOc1ccc(C(=O)N2CCN(c3ncccn3)CC2)cc1	none
Cc1ccc(-n2c(C)cc(=O)cc2C)cc1[N+](=O)[O-]	none
O=C(/C=C/c1ccco1)NC(=S)Nc1ccccc1N1CCCC1	PfHsp40 rescue 58.9
O=C(O)c1cccc2c1-c1ccccc1/C2=N\Nc1ccccc1	none (no result: PfHsp40 rescue)
Cc1[nH]c2ccccc2c1N=Nc1ccccc1F	PfHsp40 rescue 170
